The source of these data is PubChem BioAssay (NCATS).

The nature of assay [1]: qHTS for identification of novel therapeutic agents for treatment of microphthalmiaassociated transcription factor (MiT) renal cell carcinoma (RCC) (AID 1963991; calls by dose curve). As to conditions: CellTiter-Glo, 48 h; for z-score: stronger effect = lower value. The method in brief: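 Three TFE3-fusion RCC cell lines (UOK109, UOK124, UOK145), 500 cells/well, were exposed to the 1912-compound MIPE 4.0 library for 48 hours at 37 C. Viability was read by CellTiter-Glo luminescence, normalised to DMSO (100%) and empty wells (0%), with 11-concentration curve fits.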
On the technique in general: Quantitative high-throughput screening tests each substance at several concentrations.

A short description of assay [2]: qHTS profiling for inhibitors of Plasmodium falciparum proliferation (AID 504749). Also: nearly all actives have a fitted effect of over 60% in size.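 As to activity, negative = inhibition: 0% = DMSO vehicle and full inhibition = artemisinin control.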 As to conditions: P. falciparum in erythrocytes, SYBR Green DNA, 72 h. The method in brief: (§1)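 Three-day growth assay of blood-stage parasites in erythrocytes (0.3% parasitemia, 2.5% hematocrit) at 37 C, 5% CO2, quantified by SYBR Green DNA staining after overnight detergent lysis.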

For a further assay, the system named is 3D7. Described as above. To be noted: P. falciparum in erythrocytes, SYBR Green DNA, 72 h; series mostly up to 28.7 µM. The method in brief: as §1
For the next assay, the system named is 7G8. The assay is described as above. As to conditions: P. falciparum in erythrocytes, SYBR Green DNA, 72 h; series mostly up to 28.7 µM. The method in brief:
as §1

The test system of another assay is AA1029. The assay is described as above. As to conditions: P. falciparum in erythrocytes, SYBR Green DNA, 72 h; series mostly up to 28.7 µM. The method in brief: as §1
For a further assay, the system named is ATS189. The description is as above. To be noted: P. falciparum in erythrocytes, SYBR Green DNA, 72 h; series mostly up to 28.7 µM. The method in brief:
as §1

For the next assay, the system named is ATS95. The assay is described as above. As to conditions: P. falciparum in erythrocytes, SYBR Green DNA, 72 h; series mostly up to 28.7 µM. The method in brief:
as §1

In another assay the test system is C2A. Described as above. To be noted: P. falciparum in erythrocytes, SYBR Green DNA, 72 h; series mostly up to 28.7 µM. The method in brief:
as §1

A further assay relates to CP185. The assay is described as above. As to conditions: P. falciparum in erythrocytes, SYBR Green DNA, 72 h; series mostly up to 28.7 µM. The procedure, abridged:
as §1

The subject of the next assay is CP191. The description is as above. To be noted: P. falciparum in erythrocytes, SYBR Green DNA, 72 h; series mostly up to 28.7 µM. The method in brief: as §1
The subject of the next assay is CP192. Described as above. As to conditions: P. falciparum in erythrocytes, SYBR Green DNA, 72 h; series mostly up to 28.7 µM. The procedure, abridged:
as §1

The next assay concerns CP194. The assay is described as above. To be noted: P. falciparum in erythrocytes, SYBR Green DNA, 72 h; series mostly up to 28.7 µM. The procedure, abridged: as §1
In another assay the test system is CP201. Described as above. As to conditions: P. falciparum in erythrocytes, SYBR Green DNA, 72 h; series mostly up to 28.7 µM. The method in brief:
as §1

In the next assay the test system is CP211. The assay is described as above. As to conditions: P. falciparum in erythrocytes, SYBR Green DNA, 72 h; series mostly up to 28.7 µM. The method in brief: as §1
Another assay has as its system CP215. Described as above. To be noted: P. falciparum in erythrocytes, SYBR Green DNA, 72 h; series mostly up to 28.7 µM. The method in brief: as §1
The next assay relates to CP217. The assay is described as above. As to conditions: P. falciparum in erythrocytes, SYBR Green DNA, 72 h; series mostly up to 28.7 µM. The method in brief: as §1
The subject of the next assay is AS120. The assay is described as above. To be noted: P. falciparum in erythrocytes, SYBR Green DNA, 72 h; series mostly up to 28.7 µM. The method in brief:
as §1

The mark [3] stands for this setting: TFE3-RCC UOK109 viability, measured here: UOK109 Z-AUC.
Setting [4] is: TFE3-RCC viability, measured here: UOK124 Z-AUC.
Where [5] appears, read: TFE3-RCC viability, measured here: UOK145 Z-AUC.
Setting [6] is: at 28.7 µM (top of the series), parasite line A.
The mark [7] stands for this setting: at 28.7 µM (top of the series), parasite line B.
[8] abbreviates: at 12.8 µM (top of the series), parasite line A.

Inconclusive results are not listed. Calls of active or inactive are those of the source. Unless noted, calls follow the shape of the dose curve; as a rule, active = well fitted inhibition curve with a large enough effect; inconclusive = small, poorly fitted or top-dose-only effect; inactive = flat fitted curve, though single readings scatter.
Potency is read from the fitted curve at half-maximal effect.

For `O=c1ccn([C@@H]2O[C@H](CO)[C@H](O)[C@H]2O)c(=O)[nH]1`, the z-score in assay [1] (setting [3]) was found to be 0.533; in assay [1] (setting [4]), 0.584; in assay [1] (setting [5]) it was 0.624.
As for `CO[C@H]1C=CC=C(C)C(=O)NC2=CC(=O)C(NCCN(C)C)=C(C[C@@H](C)C[C@H](OC)[C@@H](O)[C@@H](C)C=C(C)[C@@H]1OC(N)=O)C2=O`, the Potency in [1] (TFE3-RCC UOK109 viability, active = Z-AUC below -0.8 in all three lines) is 2.64 µM (active). Further, the z-score in [1] (setting [3]) was -1.45; in assay [1] (setting [4]) it was -3.65; in assay [1] (setting [5]) it was -1.68.
As to `CC1(C)O[C@H]2C[C@@H]3[C@H]4CCC5=CC(=O)C=C[C@]5(C)[C@@]4(F)[C@@H](O)C[C@]3(C)[C@]2(C(=O)CO)O1`, the results for the activity, negative = inhibition in assay [2] (setting [6]) and in assay [2] (setting [7]) were -0.373% (inactive) and -9.39% (inactive), respectively. Besides, the compound was called inactive with 3D7, with AA1029, in the assay with ATS95, in the assay with C2A, in the assay with CP185 and with CP201. In addition, the Potency in the assay with 7G8 is 8.91 µM (active). The Potency entry with ATS189, in the assay on CP191, with CP192, in the assay with CP194, in the assay on CP211 and in the assay with CP215 was “inactive” throughout. The Potency result with CP217 is “inactive”.
For `O=C(O)C=Cc1ccc(O)c(O)c1`, the z-score in [1] (setting [3]) was found to be 1.03; in assay [1] (setting [4]), 0.19; in [1] (setting [5]) it was 0.564.
As for `CCCNC(=O)NS(=O)(=O)c1ccc(Cl)cc1`, the values for the activity, negative = inhibition in [2] (setting [6]) and in assay [2] (setting [7]) were 14.4% (inactive) and 10.3% (inactive), respectively. The outcome in the assay on 3D7, in the assay with AA1029, in the assay with ATS95, with C2A, with CP185 and in the assay on CP201 was inactive. The Potency result in the assay on 7G8, with AS120, in the assay on ATS189, in the assay on CP191, in the assay with CP192 and in the assay on CP194 was “inactive” throughout. Moreover, the Potency entry with CP211, in the assay with CP215 and in the assay on CP217 was “inactive” throughout.
In the case of `CCC(=O)O[C@]1(C(=O)CO)CC[C@H]2[C@@H]3CCC4=CC(=O)CC[C@]4(C)[C@@H]3CC[C@@]21C`, the z-score worked out at 1.05 in assay [1] (setting [3]), 0.404 in [1] (setting [4]) and 0.464 in assay [1] (setting [5]).
As to `O=C(O)Cc1cccc2ccccc12`, the results for the activity, negative = inhibition in assay [2] (setting [6]) and in [2] (setting [7]) were 12.1% (inactive) and 6.39% (inactive), respectively. In addition, the compound was classed as inactive in the assay with 3D7, in the assay with AA1029, in the assay with ATS95, in the assay with C2A, in the assay with CP185 and in the assay with CP201. The Potency result in the assay on 7G8, with AS120, in the assay with ATS189, in the assay on CP191, with CP192 and in the assay on CP194 was “inactive” in each case. In addition, the Potency entry in the assay on CP211, in the assay with CP215 and in the assay on CP217 was “inactive” in each case.
Take `CCN(CC)CCNC(=O)c1ccc(N)cc1`: the activity, negative = inhibition in [2] (setting [6]) is 6.98% (inactive); in [2] (setting [7]) it was 5.88% (inactive). In addition, the result with 3D7, in the assay on AA1029, with ATS95, in the assay on C2A, in the assay with CP185 and in the assay with CP201 was inactive. The Potency entry with 7G8, in the assay with AS120, in the assay with ATS189, with CP191, in the assay with CP192 and with CP194 was “inactive” each time. In addition, the Potency entry in the assay on CP211, with CP215 and with CP217 was “inactive” in each case.
As for `CCN(CC)CCOC(=O)c1ccc(N)cc1`, the activity, negative = inhibition in assay [2] (setting [8]) is -0.702% (inactive). For the same compound, the outcome in the assay on 3D7, in the assay with AA1029, with ATS95, in the assay on C2A, in the assay on CP185 and with CP201 was inactive. The Potency entry in the assay with 7G8, in the assay on AS120, in the assay with ATS189, in the assay on CP191, in the assay with CP192 and with CP194 was “inactive” throughout. Also, the Potency result in the assay on CP211, with CP215 and in the assay with CP217 was “inactive” in each case.
In the case of `O=C(NCCN1CCOCC1)c1ccc(Cl)cc1`, the activity, negative = inhibition in assay [2] (setting [6]) was 9.62% (inactive); in [2] (setting [7]), 3.61% (inactive). The call with 3D7, in the assay with AA1029, with ATS95, with C2A, with CP185 and with CP201 was inactive. Also, the Potency entry in the assay with 7G8, in the assay on AS120, with ATS189, in the assay on CP191, in the assay on CP192 and in the assay on CP194 was “inactive” in each case. The Potency result in the assay on CP211, in the assay on CP215 and with CP217 was “inactive” throughout.
In the case of `C[C@]12CC[C@@H]3c4ccc(O)cc4CC[C@H]3[C@H]1C[C@@H](O)[C@H]2O`, the z-score was determined as 1.3 in assay [1] (setting [3]), 0.473 in [1] (setting [4]) and 0.59 in [1] (setting [5]).
For the compound `CCN(CC)C(=O)c1ccc(O)c(OC)c1`, the activity, negative = inhibition was 6.06% (inactive) in assay [2] (setting [8]); 6.5% (inactive) in [2] (at 12.8 µM (top of the series), parasite line B); 14.7% (inactive) in assay [2] (setting [6]); -14.5% (inactive) in assay [2] (setting [7]). Moreover, the compound was called inactive in the assay with 3D7, in the assay with AA1029, in the assay on ATS95, with C2A, in the assay on CP185 and in the assay with CP201. The Potency entry with 7G8, in the assay with AS120, with ATS189, in the assay with CP191, in the assay on CP192 and in the assay on CP194 was “inactive” throughout. For the same compound, the Potency entry in the assay with CP211, in the assay on CP215 and in the assay on CP217 was “inactive” throughout.
For `CCc1ccc(C=C2SC(=S)NC2=O)cc1`, the values for the z-score in [1] (setting [3]), in assay [1] (setting [4]) and in [1] (setting [5]) were -0.104, 0.457 and -0.976, respectively.
With `NCCS`, the activity, negative = inhibition in [2] (setting [6]) is 9.12% (inactive); in assay [2] (setting [7]), 7.21% (inactive). Besides, the result with 3D7, with AA1029, in the assay with ATS95, with C2A, in the assay on CP185 and in the assay on CP201 was inactive. The Potency result with 7G8, with AS120, in the assay with ATS189, in the assay with CP191, in the assay with CP192 and in the assay with CP194 was “inactive” throughout. Moreover, the Potency result in the assay on CP211, in the assay on CP215 and in the assay on CP217 was “inactive” each time.
